# What was measured:
# Test in all cases: SPOT peptide array binding signal intensity (averaged, normalized) (arbitrary units (background-subtracted, floor 0; scale differs between SH3 domains)); higher = stronger binding of the SH3 domain to the peptide
# AgAbp1 = molecular target: AgAbp1
# Outline: (§1)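 GST-fused SH3 domains, from four yeast species, were produced in E. coli BL21(DE3) and captured on glutathione Sepharose. Membranes of cellulose carrying synthetic 15-mer peptides, in which cysteines had been replaced by serines, were exposed to each domain at 10 μg/ml overnight at 4°C in TBS-based blocking buffer. After anti-GST antibody, an HRP anti-mouse secondary and luminol, spots were imaged and quantified using Genespotter. Binding signal is normalized and background-subtracted spot intensity, averaged over replicates, in arbitrary units that differ between domains.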
# AgBbc1 = molecular target: AgBbc1
# Outline: as §1
# AgBem1-D1 = molecular target: AgBem1-D1
# Outline: as §1
# AgBzz1-D1 = molecular target: AgBzz1-D1
# Outline: as §1
# AgBzz1-D2 = molecular target: AgBzz1-D2
# Outline: as §1
# AgCyk3 = molecular target: AgCyk3
# Outline: as §1
# AgFus1 = molecular target: AgFus1
# Outline: as §1
# AgHof1 = molecular target: AgHof1
# Outline: as §1
# AgHse1 = molecular target: AgHse1
# Outline: as §1
# AgLsb1 = molecular target: AgLsb1
# Outline: as §1
# AgLsb4 = molecular target: AgLsb4
# Outline: as §1
# AgMyo5 = molecular target: AgMyo5
# Outline: as §1
# AgNbp2 = molecular target: AgNbp2
# Outline: as §1
# AgRvs167 = molecular target: AgRvs167
# Outline: as §1
# AgSho1 = molecular target: AgSho1
# Outline: as §1
# AgSla1-D1-D2 = molecular target: AgSla1-D1-D2
# Outline: as §1
# AgSla1-D3 = molecular target: AgSla1-D3
# Outline: as §1
# CaAbp1-D1 = molecular target: CaAbp1-D1
# Outline: as §1
# CaAbp1-D2 = molecular target: CaAbp1-D2
# Outline: as §1
# CaBbc1 = molecular target: CaBbc1
# Outline: as §1
# CaBem1-D1 = molecular target: CaBem1-D1
# Outline: as §1
# CaBzz1-D1 = molecular target: CaBzz1-D1
# Outline: as §1
# CaBzz1-D2 = molecular target: CaBzz1-D2
# Outline: as §1
# CaCyk3 = molecular target: CaCyk3
# Outline: as §1
# CaFus1 = molecular target: CaFus1
# Outline: as §1
# CaHof1 = molecular target: CaHof1
# Outline: as §1
# CaHse1 = molecular target: CaHse1
# Outline: as §1
# CaLsb1 = molecular target: CaLsb1
# Outline: as §1
# CaLsb4 = molecular target: CaLsb4
# Outline: as §1
# CaMyo5 = molecular target: CaMyo5
# Outline: as §1
# CaNbp2 = molecular target: CaNbp2
# Outline: as §1
# CaRvs167 = molecular target: CaRvs167
# Outline: as §1
# CaRvs167-3 = molecular target: CaRvs167-3
# Outline: as §1
# CaSho1 = molecular target: CaSho1
# Outline: as §1
# CaSla1-D1-D2 = molecular target: CaSla1-D1-D2
# Outline: as §1
# CaSla1-D3 = molecular target: CaSla1-D3
# Outline: as §1
# ScAbp1 = molecular target: ScAbp1
# Outline: as §1
# ScBbc1 = molecular target: ScBbc1
# Outline: as §1
# ScBem1-D1 = molecular target: ScBem1-D1
# Outline: as §1
# ScBzz1-D1 = molecular target: ScBzz1-D1
# Outline: as §1
# ScBzz1-D2 = molecular target: ScBzz1-D2
# Outline: as §1
# ScCyk3 = molecular target: ScCyk3
# Outline: as §1
# ScFus1 = molecular target: ScFus1
# Outline: as §1
# ScHof1 = molecular target: ScHof1
# Outline: as §1
# ScHse1 = molecular target: ScHse1
# Outline: as §1
# ScLsb1 = molecular target: ScLsb1
# Outline: as §1
# ScLsb2 = molecular target: ScLsb2
# Outline: as §1
# ScLsb3 = molecular target: ScLsb3
# Outline: as §1
# ScLsb4 = molecular target: ScLsb4
# Outline: as §1
# ScMyo3 = molecular target: ScMyo3
# Outline: as §1
# ScMyo5 = molecular target: ScMyo5
# Outline: as §1
# ScNbp2 = molecular target: ScNbp2
# Outline: as §1
# ScPex13 = molecular target: ScPex13
# Outline: as §1
# ScRvs167 = molecular target: ScRvs167
# Outline: as §1
# ScSho1 = molecular target: ScSho1
# Outline: as §1
# ScSla1-D1-D2 = molecular target: ScSla1-D1-D2
# Outline: as §1
# ScSla1-D3 = molecular target: ScSla1-D3
# Outline: as §1
# SpAbp1-D1 = molecular target: SpAbp1-D1
# Outline: as §1
# SpBbc1 = molecular target: SpBbc1
# Outline: as §1
# SpBzz1-D1 = molecular target: SpBzz1-D1
# Outline: as §1
# SpBzz1-D2 = molecular target: SpBzz1-D2
# Outline: as §1
# SpCyk3 = molecular target: SpCyk3
# Outline: as §1
# SpHof1 = molecular target: SpHof1
# Outline: as §1
# SpHof1-2 = molecular target: SpHof1-2
# Outline: as §1
# SpHof1-3 = molecular target: SpHof1-3
# Outline: as §1
# SpHse1 = molecular target: SpHse1
# Outline: as §1
# SpLsb1 = molecular target: SpLsb1
# Outline: as §1
# SpLsb4 = molecular target: SpLsb4
# Outline: as §1
# SpMyo1 = molecular target: SpMyo1
# Outline: as §1
# SpNbp2 = molecular target: SpNbp2
# Outline: as §1
# SpPex13 = molecular target: SpPex13
# Outline: as §1
# SpRvs167 = molecular target: SpRvs167
# Outline: as §1
# SpSla1-D1-D2 = molecular target: SpSla1-D1-D2
# Outline: as §1
# SpSla1-D3 = molecular target: SpSla1-D3
# Outline: as §1
binder,measurement,setting,value
GKKVRPLLVLLLSRA,SPOT peptide array binding signal intensity,AgAbp1,≤ 0
same,SPOT peptide array binding signal intensity,AgBbc1,≤ 0
same,SPOT peptide array binding signal intensity,AgBem1-D1,≤ 0
same,SPOT peptide array binding signal intensity,AgBzz1-D1,23.5
same,SPOT peptide array binding signal intensity,AgBzz1-D2,2
same,SPOT peptide array binding signal intensity,AgCyk3,5
same,SPOT peptide array binding signal intensity,AgFus1,3030
same,SPOT peptide array binding signal intensity,AgHof1,0.5
same,SPOT peptide array binding signal intensity,AgHse1,1180
same,SPOT peptide array binding signal intensity,AgLsb1,≤ 0
same,SPOT peptide array binding signal intensity,AgLsb4,702
same,SPOT peptide array binding signal intensity,AgMyo5,≤ 0
same,SPOT peptide array binding signal intensity,AgNbp2,280
same,SPOT peptide array binding signal intensity,AgRvs167,1.5
same,SPOT peptide array binding signal intensity,AgSho1,795
same,SPOT peptide array binding signal intensity,AgSla1-D1-D2,≤ 0
same,SPOT peptide array binding signal intensity,AgSla1-D3,1
same,SPOT peptide array binding signal intensity,CaAbp1-D1,208
same,SPOT peptide array binding signal intensity,CaAbp1-D2,134
same,SPOT peptide array binding signal intensity,CaBbc1,0.5
same,SPOT peptide array binding signal intensity,CaBem1-D1,≤ 0
same,SPOT peptide array binding signal intensity,CaBzz1-D1,45
same,SPOT peptide array binding signal intensity,CaBzz1-D2,8
same,SPOT peptide array binding signal intensity,CaCyk3,9
same,SPOT peptide array binding signal intensity,CaFus1,3530
same,SPOT peptide array binding signal intensity,CaHof1,1.5
same,SPOT peptide array binding signal intensity,CaHse1,120
same,SPOT peptide array binding signal intensity,CaLsb1,≤ 0
same,SPOT peptide array binding signal intensity,CaLsb4,7.5
same,SPOT peptide array binding signal intensity,CaMyo5,≤ 0
same,SPOT peptide array binding signal intensity,CaNbp2,1520
same,SPOT peptide array binding signal intensity,CaRvs167,28.3
same,SPOT peptide array binding signal intensity,CaRvs167-3,50.8
same,SPOT peptide array binding signal intensity,CaSho1,562
same,SPOT peptide array binding signal intensity,CaSla1-D1-D2,≤ 0
same,SPOT peptide array binding signal intensity,CaSla1-D3,28
same,SPOT peptide array binding signal intensity,ScAbp1,3.5
same,SPOT peptide array binding signal intensity,ScBbc1,≤ 0
same,SPOT peptide array binding signal intensity,ScBem1-D1,≤ 0
same,SPOT peptide array binding signal intensity,ScBzz1-D1,18
same,SPOT peptide array binding signal intensity,ScBzz1-D2,104
same,SPOT peptide array binding signal intensity,ScCyk3,41
same,SPOT peptide array binding signal intensity,ScFus1,1690
same,SPOT peptide array binding signal intensity,ScHof1,≤ 0
same,SPOT peptide array binding signal intensity,ScHse1,1540
same,SPOT peptide array binding signal intensity,ScLsb1,≤ 0
same,SPOT peptide array binding signal intensity,ScLsb2,≤ 0
same,SPOT peptide array binding signal intensity,ScLsb3,97
same,SPOT peptide array binding signal intensity,ScLsb4,≤ 0
same,SPOT peptide array binding signal intensity,ScMyo3,≤ 0
same,SPOT peptide array binding signal intensity,ScMyo5,≤ 0
same,SPOT peptide array binding signal intensity,ScNbp2,237
same,SPOT peptide array binding signal intensity,ScPex13,≤ 0
same,SPOT peptide array binding signal intensity,ScRvs167,9.67
same,SPOT peptide array binding signal intensity,ScSho1,1560
same,SPOT peptide array binding signal intensity,ScSla1-D1-D2,≤ 0
same,SPOT peptide array binding signal intensity,ScSla1-D3,5.5
same,SPOT peptide array binding signal intensity,SpAbp1-D1,52.5
same,SPOT peptide array binding signal intensity,SpBbc1,0.5
same,SPOT peptide array binding signal intensity,SpBzz1-D1,21.5
same,SPOT peptide array binding signal intensity,SpBzz1-D2,≤ 0
same,SPOT peptide array binding signal intensity,SpCyk3,7
same,SPOT peptide array binding signal intensity,SpHof1,157
same,SPOT peptide array binding signal intensity,SpHof1-2,27.8
same,SPOT peptide array binding signal intensity,SpHof1-3,758
same,SPOT peptide array binding signal intensity,SpHse1,1200
same,SPOT peptide array binding signal intensity,SpLsb1,≤ 0
same,SPOT peptide array binding signal intensity,SpLsb4,41
same,SPOT peptide array binding signal intensity,SpMyo1,3.75
same,SPOT peptide array binding signal intensity,SpNbp2,1290
same,SPOT peptide array binding signal intensity,SpPex13,3
same,SPOT peptide array binding signal intensity,SpRvs167,6.83
same,SPOT peptide array binding signal intensity,SpSla1-D1-D2,1
same,SPOT peptide array binding signal intensity,SpSla1-D3,≤ 0
VNFRRIPTGPDSPPT,SPOT peptide array binding signal intensity,CaNbp2,113
same,SPOT peptide array binding signal intensity,CaRvs167,1.33
same,SPOT peptide array binding signal intensity,CaRvs167-3,115
same,SPOT peptide array binding signal intensity,CaSho1,94.5
same,SPOT peptide array binding signal intensity,CaSla1-D1-D2,≤ 0
same,SPOT peptide array binding signal intensity,CaSla1-D3,≤ 0
same,SPOT peptide array binding signal intensity,ScAbp1,4
same,SPOT peptide array binding signal intensity,ScBbc1,2
same,SPOT peptide array binding signal intensity,ScBem1-D1,≤ 0
same,SPOT peptide array binding signal intensity,ScBzz1-D1,6
same,SPOT peptide array binding signal intensity,ScBzz1-D2,8.5
same,SPOT peptide array binding signal intensity,ScCyk3,1.5
same,SPOT peptide array binding signal intensity,ScFus1,30
same,SPOT peptide array binding signal intensity,ScHof1,0.5
same,SPOT peptide array binding signal intensity,ScHse1,278
same,SPOT peptide array binding signal intensity,ScLsb1,≤ 0
same,SPOT peptide array binding signal intensity,ScLsb2,≤ 0
same,SPOT peptide array binding signal intensity,ScLsb3,79
same,SPOT peptide array binding signal intensity,ScLsb4,11
same,SPOT peptide array binding signal intensity,ScMyo3,≤ 0
same,SPOT peptide array binding signal intensity,ScMyo5,≤ 0
same,SPOT peptide array binding signal intensity,ScNbp2,35.5
same,SPOT peptide array binding signal intensity,ScPex13,22.8
same,SPOT peptide array binding signal intensity,ScRvs167,0.167
same,SPOT peptide array binding signal intensity,ScSho1,96.5
same,SPOT peptide array binding signal intensity,ScSla1-D1-D2,≤ 0
same,SPOT peptide array binding signal intensity,ScSla1-D3,2.5
same,SPOT peptide array binding signal intensity,SpAbp1-D1,≤ 0
same,SPOT peptide array binding signal intensity,SpBbc1,≤ 0
same,SPOT peptide array binding signal intensity,SpBzz1-D1,50
same,SPOT peptide array binding signal intensity,SpBzz1-D2,0.25
same,SPOT peptide array binding signal intensity,SpCyk3,≤ 0
same,SPOT peptide array binding signal intensity,SpHof1,178
same,SPOT peptide array binding signal intensity,SpHof1-2,6
same,SPOT peptide array binding signal intensity,SpHof1-3,0.75
same,SPOT peptide array binding signal intensity,SpHse1,192
same,SPOT peptide array binding signal intensity,SpLsb1,≤ 0
same,SPOT peptide array binding signal intensity,SpLsb4,27.5
same,SPOT peptide array binding signal intensity,SpMyo1,2.5
same,SPOT peptide array binding signal intensity,SpNbp2,14.5
same,SPOT peptide array binding signal intensity,SpPex13,≤ 0
same,SPOT peptide array binding signal intensity,SpRvs167,10.7
same,SPOT peptide array binding signal intensity,SpSla1-D1-D2,≤ 0
same,SPOT peptide array binding signal intensity,SpSla1-D3,≤ 0

# — the supplement of paper PMC4466140
